# Data reported in the supplement of paper PMC9446081.
# ± gives the standard deviation of the averaged measurements.
# Columns and labels:
# Assay in all cases: relative enzymatic activity vs untreated control (fraction); higher = less inhibition
# Details in all cases: 100 µM; incubation time: 2 h at 37 C
# DNA gyrase = test system: DNA gyrase
# Procedure: (§1)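 In vitro enzymatic inhibition assays (ProFoldin kits) for 12 purified essential E. coli enzymes or complexes, each treated with 218 active antibacterial compounds at 100 µM for 2 h at 37°C. Read-outs were fluorescence or absorbance (phosphate detection, dye binding), converted to activity via standard curves and expressed relative to untreated DMSO controls.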
# DNA helicase = DNA helicase (UniProt P0ACB1)
# DNA helicase, sequence (P0ACB1 whole entry): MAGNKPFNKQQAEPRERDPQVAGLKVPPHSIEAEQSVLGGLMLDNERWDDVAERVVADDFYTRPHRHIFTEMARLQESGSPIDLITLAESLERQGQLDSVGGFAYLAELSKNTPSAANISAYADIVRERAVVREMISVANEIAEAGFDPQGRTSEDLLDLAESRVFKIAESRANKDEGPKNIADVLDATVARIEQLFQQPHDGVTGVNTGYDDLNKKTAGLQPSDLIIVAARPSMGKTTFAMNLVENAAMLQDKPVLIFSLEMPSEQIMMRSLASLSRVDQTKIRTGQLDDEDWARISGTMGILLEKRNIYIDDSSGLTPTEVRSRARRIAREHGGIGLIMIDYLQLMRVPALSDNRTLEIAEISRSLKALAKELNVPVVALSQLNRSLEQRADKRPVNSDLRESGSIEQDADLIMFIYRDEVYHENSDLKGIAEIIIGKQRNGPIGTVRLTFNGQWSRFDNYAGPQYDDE
# Procedure: as §1
# DNA ligase = DNA ligase (UniProt B1XA82)
# DNA ligase, sequence (B1XA82 whole entry): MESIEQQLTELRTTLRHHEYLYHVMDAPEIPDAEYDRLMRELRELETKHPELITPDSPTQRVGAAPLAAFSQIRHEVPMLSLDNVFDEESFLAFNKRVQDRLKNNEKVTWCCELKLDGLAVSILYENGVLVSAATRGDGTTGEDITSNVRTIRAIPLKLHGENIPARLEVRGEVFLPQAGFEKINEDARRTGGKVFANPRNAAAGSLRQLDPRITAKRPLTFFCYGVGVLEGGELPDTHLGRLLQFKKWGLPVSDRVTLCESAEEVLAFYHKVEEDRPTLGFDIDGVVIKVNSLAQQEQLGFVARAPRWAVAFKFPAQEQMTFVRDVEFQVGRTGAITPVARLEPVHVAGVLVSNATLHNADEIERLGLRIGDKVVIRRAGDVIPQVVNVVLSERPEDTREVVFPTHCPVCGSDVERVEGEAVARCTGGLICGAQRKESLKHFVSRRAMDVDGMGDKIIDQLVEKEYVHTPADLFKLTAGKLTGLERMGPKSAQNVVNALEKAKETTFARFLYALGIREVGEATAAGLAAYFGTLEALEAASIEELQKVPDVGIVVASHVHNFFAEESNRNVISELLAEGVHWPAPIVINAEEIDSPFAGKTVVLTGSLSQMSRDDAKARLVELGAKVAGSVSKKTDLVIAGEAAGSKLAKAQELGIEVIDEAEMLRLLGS
# Procedure: as §1
# DNA polymerase = DNA polymerase (UniProt P10443)
# DNA polymerase, sequence (P10443 whole entry): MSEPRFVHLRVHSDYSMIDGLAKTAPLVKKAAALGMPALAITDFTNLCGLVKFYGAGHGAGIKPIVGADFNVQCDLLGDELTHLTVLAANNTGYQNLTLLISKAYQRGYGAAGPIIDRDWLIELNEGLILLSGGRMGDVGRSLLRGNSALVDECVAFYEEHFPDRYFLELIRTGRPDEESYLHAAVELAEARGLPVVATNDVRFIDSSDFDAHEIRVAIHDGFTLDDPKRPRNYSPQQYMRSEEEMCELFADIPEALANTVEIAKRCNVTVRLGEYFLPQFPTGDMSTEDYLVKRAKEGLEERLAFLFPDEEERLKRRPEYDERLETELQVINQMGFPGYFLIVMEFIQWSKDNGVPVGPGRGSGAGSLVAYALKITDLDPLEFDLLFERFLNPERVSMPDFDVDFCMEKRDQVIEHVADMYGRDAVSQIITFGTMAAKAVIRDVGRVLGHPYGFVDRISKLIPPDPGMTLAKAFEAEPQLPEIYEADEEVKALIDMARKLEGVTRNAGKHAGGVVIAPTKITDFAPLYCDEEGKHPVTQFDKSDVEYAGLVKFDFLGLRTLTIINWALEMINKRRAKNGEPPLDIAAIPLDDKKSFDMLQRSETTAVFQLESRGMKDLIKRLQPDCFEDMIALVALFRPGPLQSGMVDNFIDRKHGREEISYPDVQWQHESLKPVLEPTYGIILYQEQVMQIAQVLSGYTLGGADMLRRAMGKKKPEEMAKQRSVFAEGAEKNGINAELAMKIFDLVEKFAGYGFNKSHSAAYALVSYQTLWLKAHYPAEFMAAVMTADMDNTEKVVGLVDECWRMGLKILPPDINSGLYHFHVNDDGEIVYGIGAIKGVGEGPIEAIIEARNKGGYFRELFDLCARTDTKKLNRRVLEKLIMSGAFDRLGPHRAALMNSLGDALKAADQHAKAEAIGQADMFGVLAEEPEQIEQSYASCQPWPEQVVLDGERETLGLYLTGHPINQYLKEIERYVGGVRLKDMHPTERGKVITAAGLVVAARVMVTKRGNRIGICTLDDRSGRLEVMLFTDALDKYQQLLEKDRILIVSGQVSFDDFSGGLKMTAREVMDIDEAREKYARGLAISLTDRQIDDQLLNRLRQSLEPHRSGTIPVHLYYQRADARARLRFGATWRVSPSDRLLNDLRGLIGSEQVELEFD
# Procedure: as §1
# DNA primase = DNA primase (UniProt P0ABS7)
# DNA primase, sequence (P0ABS7 whole entry): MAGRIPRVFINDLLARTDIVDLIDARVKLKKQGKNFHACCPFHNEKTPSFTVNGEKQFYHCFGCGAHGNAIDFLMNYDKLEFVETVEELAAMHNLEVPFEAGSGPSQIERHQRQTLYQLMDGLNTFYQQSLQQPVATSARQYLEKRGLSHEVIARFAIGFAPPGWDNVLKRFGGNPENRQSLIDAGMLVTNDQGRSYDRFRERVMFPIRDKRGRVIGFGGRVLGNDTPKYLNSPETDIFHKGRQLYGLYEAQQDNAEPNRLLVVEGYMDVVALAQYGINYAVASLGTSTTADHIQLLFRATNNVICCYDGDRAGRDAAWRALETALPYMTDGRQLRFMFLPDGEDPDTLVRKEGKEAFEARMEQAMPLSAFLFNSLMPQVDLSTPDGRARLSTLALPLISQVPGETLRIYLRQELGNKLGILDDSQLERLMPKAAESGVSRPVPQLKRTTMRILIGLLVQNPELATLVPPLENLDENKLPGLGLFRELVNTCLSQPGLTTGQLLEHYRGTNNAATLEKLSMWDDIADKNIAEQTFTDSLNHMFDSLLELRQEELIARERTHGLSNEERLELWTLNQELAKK
# Procedure: as §1
# GlmU = GlmU (UniProt A7ZTU1)
# GlmU, sequence (A7ZTU1 whole entry, looked up): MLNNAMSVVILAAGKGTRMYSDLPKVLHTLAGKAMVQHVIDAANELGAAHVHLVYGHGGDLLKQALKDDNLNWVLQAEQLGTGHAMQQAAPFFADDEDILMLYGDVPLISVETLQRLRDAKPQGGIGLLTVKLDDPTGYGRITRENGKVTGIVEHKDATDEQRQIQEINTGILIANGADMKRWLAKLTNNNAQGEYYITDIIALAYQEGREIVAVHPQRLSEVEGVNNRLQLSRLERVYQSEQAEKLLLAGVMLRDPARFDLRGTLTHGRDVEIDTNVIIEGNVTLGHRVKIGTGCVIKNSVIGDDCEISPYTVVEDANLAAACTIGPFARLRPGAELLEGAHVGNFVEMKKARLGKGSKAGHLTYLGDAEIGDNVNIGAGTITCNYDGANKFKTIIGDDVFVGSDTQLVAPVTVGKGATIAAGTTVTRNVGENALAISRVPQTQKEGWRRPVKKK
# Procedure: as §1
# Guanlyate kinase = Guanlyate kinase (UniProt Q0TBG1)
# Guanlyate kinase, sequence (Q0TBG1 whole entry): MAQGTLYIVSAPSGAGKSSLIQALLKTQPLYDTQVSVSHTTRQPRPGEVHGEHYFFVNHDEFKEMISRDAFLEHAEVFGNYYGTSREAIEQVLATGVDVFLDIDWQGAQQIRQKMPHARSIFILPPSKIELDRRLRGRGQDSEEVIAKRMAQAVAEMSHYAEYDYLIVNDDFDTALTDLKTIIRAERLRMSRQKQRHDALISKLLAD
# Procedure: as §1
# MurA = MurA (UniProt Q3YX52)
# MurA, sequence (Q3YX52 whole entry): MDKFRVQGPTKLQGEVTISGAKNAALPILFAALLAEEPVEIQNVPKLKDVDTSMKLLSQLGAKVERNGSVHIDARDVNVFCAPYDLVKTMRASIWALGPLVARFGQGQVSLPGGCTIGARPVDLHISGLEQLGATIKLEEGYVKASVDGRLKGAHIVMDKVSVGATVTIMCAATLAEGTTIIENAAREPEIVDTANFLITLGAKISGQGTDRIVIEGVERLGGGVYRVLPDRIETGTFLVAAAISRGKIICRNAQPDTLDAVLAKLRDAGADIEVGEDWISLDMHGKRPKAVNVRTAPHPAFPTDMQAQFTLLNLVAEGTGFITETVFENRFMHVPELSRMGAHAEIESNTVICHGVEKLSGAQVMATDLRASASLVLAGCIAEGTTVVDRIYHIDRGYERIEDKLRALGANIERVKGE
# Procedure: as §1
# MurD = molecular target: T1, MurD (UniProt P14900)
# T1 sequence (whole entry): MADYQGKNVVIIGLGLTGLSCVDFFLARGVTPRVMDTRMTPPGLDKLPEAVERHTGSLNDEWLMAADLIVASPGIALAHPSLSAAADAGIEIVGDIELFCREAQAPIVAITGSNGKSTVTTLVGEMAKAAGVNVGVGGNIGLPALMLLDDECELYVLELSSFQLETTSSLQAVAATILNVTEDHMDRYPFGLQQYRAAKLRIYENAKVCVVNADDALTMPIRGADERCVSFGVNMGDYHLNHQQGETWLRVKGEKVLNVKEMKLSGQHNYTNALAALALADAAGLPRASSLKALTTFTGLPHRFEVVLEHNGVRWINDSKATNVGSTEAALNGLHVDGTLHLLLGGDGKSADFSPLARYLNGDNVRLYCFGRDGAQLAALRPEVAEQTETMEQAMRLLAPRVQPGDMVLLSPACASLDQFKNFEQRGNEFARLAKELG
# Procedure: as §1
# MurF = molecular target: T2, MurF (UniProt P11880)
# T2 sequence (whole entry): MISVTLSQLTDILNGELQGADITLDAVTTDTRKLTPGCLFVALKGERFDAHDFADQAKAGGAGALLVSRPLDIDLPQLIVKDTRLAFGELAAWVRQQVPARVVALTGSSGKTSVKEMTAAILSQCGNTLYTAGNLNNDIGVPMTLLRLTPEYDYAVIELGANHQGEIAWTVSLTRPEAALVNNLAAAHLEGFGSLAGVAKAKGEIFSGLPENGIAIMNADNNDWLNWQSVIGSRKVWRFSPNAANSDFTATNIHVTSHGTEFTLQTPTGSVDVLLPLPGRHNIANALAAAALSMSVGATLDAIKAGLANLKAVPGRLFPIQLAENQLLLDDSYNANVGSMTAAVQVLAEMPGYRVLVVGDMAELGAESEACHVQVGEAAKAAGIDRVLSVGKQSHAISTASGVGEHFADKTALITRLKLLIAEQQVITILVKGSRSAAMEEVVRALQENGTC
# Procedure: as §1
# RNA polymerase = test system: RNA polymerase
# Procedure: as §1
SMILES,relative enzymatic activity (DNA gyrase),relative enzymatic activity (DNA helicase),relative enzymatic activity (DNA ligase),relative enzymatic activity (DNA polymerase),relative enzymatic activity (DNA primase),relative enzymatic activity (GlmU),relative enzymatic activity (Guanlyate kinase),relative enzymatic activity (MurA),relative enzymatic activity (MurD),relative enzymatic activity (MurF),relative enzymatic activity (RNA polymerase)
COC1=C(OC)C(=O)C(CCCCCCCCCC[P+](c2ccccc2)(c2ccccc2)c2ccccc2)=C(C)C1=O,≤ 0,0.0205 ± 0.0027,0.705 ± 0.021,0.0027 ± 0.0017,≤ 0,0.155 ± 0.019,≤ 0,0.021 ± 0.0015,0.162 ± 0.074,0.211 ± 0.023,0.0008799 ± 4.6e-06
COC(=O)N/N=C/c1c[n+]([O-])c2ccccc2[n+]1[O-],0.905 ± 0.076,0.651 ± 0.26,0.933 ± 0.14,1.16 ± 0.23,0.803 ± 0.018,1.012 ± 0.0043,0.591 ± 0.026,0.719 ± 0.12,0.604 ± 0.4,0.913 ± 0.27,0.789 ± 0.081
CC[C@H]1OC(=O)C[C@@H](O)[C@H](C)[C@@H](O[C@@H]2O[C@H](C)C[C@H](N(C)C)[C@H]2O)[C@@H](CC=O)C[C@@H](C)C(=O)/C=C/[C@]2(C)O[C@H]2[C@@H]1C,0.781 ± 0.33,0.296 ± 0.13,0.912 ± 0.064,1.17 ± 0.26,0.854 ± 0.017,1.0039 ± 0.00034,0.968 ± 0.11,0.673 ± 0.17,0.55 ± 0.38,1.06 ± 0.2,0.864 ± 0.08
Cl.NC1CCN(c2c(F)cc3c(=O)c(C(=O)O)cn(C4CC4)c3c2Cl)C1 (stereo not drawn),0.213 ± 0.3,0.622 ± 0.2,0.994 ± 0.13,1.08 ± 0.17,0.872 ± 0.014,0.974 ± 0.019,0.92 ± 0.21,0.73669 ± 0.0002,0.606 ± 0.42,0.977 ± 0.24,0.809 ± 0.07
CC(O)C1C(=O)N2C(C(=O)O)=C(SC3CNC(C(=O)N(C)C)C3)C(C)C12 (stereo not drawn),0.734 ± 0.42,0.994 ± 0.1,1.45 ± 0.021,1.26 ± 0.3,0.719 ± 0.22,1.04 ± 0.19,0.973 ± 0.11,0.501 ± 0.29,0.487 ± 0.33,0.584 ± 0.82,1.09 ± 0.28
CC[C@H]1OC(=O)[C@H](C)[C@@H](O[C@H]2C[C@@](C)(OC)[C@@H](O)[C@H](C)O2)[C@H](C)[C@@H](O[C@@H]2O[C@H](C)C[C@H](N(C)C)[C@H]2O)[C@](C)(O)C[C@@H](C)C(=O)[C@H](C)[C@@H](O)[C@]1(C)O,0.598 ± 0.22,0.608 ± 0.21,0.92 ± 0.048,0.503 ± 0.71,0.838 ± 0.027,0.9665 ± 0.0044,0.961 ± 0.098,0.848 ± 0.071,0.584 ± 0.39,0.939 ± 0.22,0.863 ± 0.024
CC(C)(ON=C(C(=O)NC1C(=O)N2C(C(=O)[O-])=C(C[n+]3ccccc3)CSC12)c1csc(N)n1)C(=O)O (stereo not drawn),0.0358 ± 0.051,0.494 ± 0.12,1.08 ± 0.29,0.444 ± 0.021,0.593 ± 0.11,0.79 ± 0.019,0.876 ± 0.015,0.0456 ± 0.016,0.548 ± 0.37,0.924 ± 0.15,0.137 ± 0.0022
CCCN1C[C@H](C)[C@@H](O)[C@](C)(O)[C@@H](CC)OC(=O)[C@H](C)[C@@H](O[C@H]2C[C@@](C)(OC)[C@@H](O)[C@H](C)O2)[C@H](C)[C@@H](O[C@@H]2O[C@H](C)C[C@H](N(C)C)[C@H]2O)[C@](C)(O)C[C@H]1C,0.764 ± 0.38,0.556 ± 0.17,0.802 ± 0.014,1.09 ± 0.11,0.868 ± 0.012,1.073 ± 0.0078,0.858 ± 0.12,0.761 ± 0.074,0.596 ± 0.42,0.968 ± 0.17,0.766 ± 0.12
